Tat export inh: E. coli Tat export inhibitors, primary screen, MC4100, TorA-mCherry reporter, fluorescence, single point | inhibition, % at 10 µM | actives 0.036% (n = 340,000);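 active means mean replicate inhibition at least 50% and at least half of replicates individually reaching 50%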;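 further: exported cargo escapes ClpAP degradation while cytoplasmic cargo is degraded and loses fluorescence; 0% = median of neutral control wells and 100% = median of NaSCN control wells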
E coli growth-1: E. coli V3065 growth inhibition, primary screen, counter-screen for AddAB inhibitor project, absorbance, OD600 | 18 h | inhibition, % at 11.9 µM | actives 0.27% (n = 330,000) | AID 449728, 2010;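 active means inhibition above the campaign's mean inhibition across all tested compounds plus 3 SD, cut at about 9.9% in these data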;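 further: uninfected addAB+ strain grown without phage in ampicillin broth; 0% = DMSO wells and 100% = ciprofloxacin 0.95 µg/ml wells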
AddAB inh: growth inhibition of E. coli expressing H. pylori AddAB, primary screen, AddAB inhibitor project, absorbance; inhibition, % at 11.9 µM; actives 0.29% (n = 330,000); AID 435030, 2010; in the data active means inhibition above about 12%;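 further: 0% = vehicle wells of infected cells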
phage Ecoli inh: growth loss of phage-infected E. coli, primary screen, RecBCD inhibitor project, absorbance, with phage, HTS; actives 0.26% (n = 360,000); AID 651602, 2012; inhibition, % at 11.9 µM; in the data active means inhibition above about 11%
E coli growth-2: E. coli growth inhibition, primary screen, OD600; Escherichia coli growth, 23 h; hits give low values; OD600 absorbance (no concentration beside the values); actives 0.21% (n = 330,000);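 active means OD600 absorbance below the run mean of sample wells minus 3.6 SD, in any replicate, cut at about 0.56 in these data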
AddAB conf: growth loss of phage-infected E. coli expressing H. pylori AddAB, confirmation, AddAB inhibitor project, absorbance, E. coli V3065, T4 phage, triplicate | inhibition, % at 11.9 µM | OD; T4 phage with gene 2 nonsense mutations | shares compounds with AddAB inh | actives 64% (n = 880);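 active means mean inhibition above a set limit taken from the earlier primary screen, cut at about 13% in these data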;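 further: higher means less bacterial growth since AddAB block lets phage replicate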
RecBCD counter: growth loss of RecBCD+ E. coli with mutant T4 phage, counter-screen for AddAB inhibitor project, absorbance, V66 E. coli | OD growth | inhibition, % at 11.9 µM | shares compounds with AddAB inh | actives 73% (n = 880);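 active means mean inhibition above the mean of solvent-only control wells plus 3 SD, cut at about 4% in these data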;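 further: optical density read after an 18 h incubation at 37 °C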
Bact viability: bacterial viability inhibition counter-screen, confirmation, counter-screen for AddAB inhibitor project, absorbance; absorbance (AddAB counterscreen); shares compounds with AddAB inh; actives 35% (n = 880); AID 488956, 2010; inhibition, % at 11.9 µM; in the data active means inhibition above about 25%
RecBCD conf: growth loss of phage-infected RecBCD+ E. coli, confirmation, RecBCD inhibitor project, absorbance, E. coli V66, T4 gene 2 phage. shares compounds with phage Ecoli inh. E. coli V66 + T4 2- phage, growth OD. inhibition, % at 11.9 µM. actives 45% (n = 890);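 active means mean inhibition over triplicates exceeding the hit threshold derived in the original primary screen, cut at about 11% in these data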
Ecoli viability: E. coli viability inhibition, counter-screen for RecBCD inhibitor project, absorbance, high throughput; shares compounds with phage Ecoli inh; absorbance (OD) growth; inhibition, % at 11.9 µM; actives 29% (n = 890); in the data active means inhibition above about 20%;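 further: E. coli strain V66 grown with compound alone and no phage infection; 0% = bacteria with DMSO vehicle only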
AddAB counter: growth loss of phage-infected AddAB-carrying E. coli, confirmation, counter-screen for RecBCD inhibitor project, absorbance, E. coli V3065, T4 phage; shares compounds with phage Ecoli inh; E. coli expressing H. pylori AddAB + T4 phage, OD growth; gene 2 mutant T4, recBCD-deleted host; inhibition, % at 11.9 µM; actives 45% (n = 890); AID 651984, 2013;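 active means mean inhibition above the solvent-only control wells' mean plus 3 SD, cut at about 22% in these data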;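 further: higher means less bacterial growth from phage killing when AddAB is blocked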
* marks the source's active call; other numbers are inactive results; . = no result shown; + = active, no number; ! = not confirmed by another sample. An excerpt weighted towards active compounds, which were near 0.5% of everything screened.

SMILES	Tat export inh	E coli growth-1	AddAB inh	phage Ecoli inh	E coli growth-2	AddAB conf	RecBCD counter	Bact viability	RecBCD conf	Ecoli viability	AddAB counter
COc1ccc(O)c(/C=N/NC(=O)c2ccc(CSc3nc(C)cc(C)n3)cc2)c1	3	11*	16*	11*	.	6	8.0*	-2	1	1	6
COc1c(OC)c(O)c2c(=O)c(O)c(-c3ccccc3)oc2c1OC	2	1	7	5	0.65	.	.	.	.	.	.
Cc1ccc(C)c(NC(=O)NNC(=O)c2cc3ccccc3cc2O)c1	0	9	14*	14*	0.72	12	6.9*	10	3	6	13
CC(=NNc1nc2ccc(Cl)cc2o1)c1ccccc1	.	.	.	.	0.66	.	.	.	.	.	.
CCN1CCN(C(=S)NC(=O)c2cc(OC)c(OC)c(OC)c2)CC1	2	2	1	2	0.7	.	.	.	.	.	.
CC1CCN(CCCCOc2cccc(C(C)C)c2)CC1	-5	-1	-1	3	0.69	.	.	.	.	.	.
CCN1CCN(C(c2ccc(C(F)(F)F)cc2)c2ccc3cccnc3c2O)CC1 (configuration not stated)	-5	38*	26*	21*	0.62	10	12*	5	5	7	10
S=C(NCc1ccccc1)NCc1ccc(CNC(=S)NCc2ccccc2)cc1	-7	0	2	2	0.69	.	.	.	.	.	.
CCC(=O)NC(c1cccs1)c1cc(Cl)c2cccnc2c1O (configuration not stated)	-4	26*	23*	26*	0.71	25*	22*	16	14*	21*	21
CC(C)C(OC(=O)c1cc2occc2n1C)C(=O)NCc1ccc2c(c1)OCO2 (configuration not stated)	-7	-1	1	0	0.73	.	.	.	.	.	.
N#Cc1nccnc1S(=O)(=O)c1cccs1	.	13*	19*	18*	0.49*	64*	17*	16	17*	16	33*
CSc1ccccc1NC(=O)CN(C)CC(=O)c1c(C)[nH]c2ccccc12	-6	-1	-1	1	0.67	.	.	.	.	.	.
N#Cc1ccc(-c2ccc(C3Nc4ccccc4C(=O)N3O)o2)cc1 (configuration not stated)	-7	6	8	8	0.69	.	.	.	.	.	.
COC(=O)c1c(NC(=O)c2ccc([N+](=O)[O-])o2)sc2c1CCN(C(C)C)C2	26	100*	101*	31*	.	98*	98*	99*	100*	102*	102*
C[C@H]1c2cccc(O)c2C(O)=C2C(=O)C3(O)C(O)=C(C(N)=O)C(=O)[C@@H](N(C)C)[C@@H]3[C@@H](O)[C@@H]21 (some centres not stated)	152*	97*	96*	101*	.	101*	100*	101*	103*	104*	104*
CCN1CCCC1CNCc1ccc(Cl)cc1Cl (configuration not stated)	-10	0	1	-2	0.64	.	.	.	.	.	.
COc1cccc(/C=N/NC(=O)C(=O)Nc2ccccc2OC(F)(F)C(F)F)c1O	-3	15*	19*	17*	.	10	12*	10	4	4	7
CCCC(=O)NC(c1ccc(N(C)C)cc1)c1ccc2cccnc2c1O (configuration not stated)	1	28*	31*	26*	.	25*	22*	20	17*	24*	29*
CCc1cn([C@H]2C[C@H](O)[C@@H](CO)O2)c(=O)[nH]c1=O	20	14*	19*	12*	.	38*	11*	10	14*	8	23*
CC1CCN(CCCNC(=O)CCCNC(=O)Cn2cnc3sc4c(c3c2=O)CCCC4)CC1	14	-1	-1	1	0.7	.	.	.	.	.	.
NC(=NCCCCCCN=C(N)/N=C(\N)Nc1ccc(Cl)cc1)/N=C(\N)Nc1ccc(Cl)cc1	156*!	105*	103*	106*!	.	100*	101*	100*	104*	105*	104*
O=c1c2ccccc2nc(N/N=C/c2c(O)ccc3ccccc23)n1O	4	24*	19*	21*	.	24*	21*	17	12*	16	17
Cn1c(COc2cccc3cccnc23)nnc1SCC(=O)O	0	0	2	2	0.74	.	.	.	.	.	.
CCC(C)[C@H](NC(=O)N1CCCCCC1)C(=O)O (some centres not stated)	-2	3	2	-3	0.71	.	.	.	.	.	.
O=S(=O)(Cc1ccc(Cl)cc1)c1ncc(CO)n1Cc1ccccc1	-5	-1	2	3	0.68	.	.	.	.	.	.
SMILES	Tat export inh	E coli growth-1	AddAB inh	phage Ecoli inh	E coli growth-2	AddAB conf	RecBCD counter	Bact viability	RecBCD conf	Ecoli viability	AddAB counter
O=C(CCC1CCCC1)NNC(=O)c1cc2ccccc2cc1O	-11	9	18*	16*	0.67	14*	14*	13	8	9	14
CC(C)C(=O)Nc1ccc(NC(=O)c2ccccc2Cl)nc1	-3	2	-1	5	0.74	.	.	.	.	.	.
COc1ccc2oc3cc(C)[n+]([O-])c(-c4ccc(Br)cc4)c3c2c1	-4	1	-2	1	0.7	.	.	.	.	.	.
O=C(Nc1cc(Cl)ccc1-n1cncn1)c1ccc([N+](=O)[O-])o1	-7	32*	99*	16*	0.58	92*	12*	57*	9	12	98*
CCCCS(=O)(=O)N1CCC(C(=O)NCC2CCCO2)CC1 (configuration not stated)	-4	3	2	3	0.68	.	.	.	.	.	.
[N-]=[N+]=NC1C[C@H](n2ccc(=O)[nH]c2=O)O[C@@H]1CO (some centres not stated)	-1	38*	37*	32*	.	94*	20*	77*	41*	28*	85*
CCC(=O)c1cn(CC(=O)Nc2ccc(OC)cc2)c2ccccc12	-10	14*	13*	11*	.	12	11*	9	3	6	5
CCC(CC)C1C(C#N)=C(N)Oc2cc(C)oc(=O)c21 (configuration not stated)	-2	3	4	0	0.66	.	.	.	.	.	.
CCCCc1ccc(NC(=O)CSc2nc3ncccc3[nH]2)cc1	-10	2	4	5	0.66	.	.	.	.	.	.

Screening data deposited in PubChem BioAssay by several laboratories.
